22 targets from the supplement of paper PMC10849652 can be followed below.

Common to all, as to experiment: log2 fold change, soluble protein after heating vs DMSO (PISA); higher = thermal stabilisation; K562 lysate, 10 uM; active = over 0.2 and 3.5 SD of the protein, either way, in both replicates (recomputed)
Compound in assay [1]: Cc1cn(-c2cc(NC(=O)c3ccc(C)c(Nc4nccc(-c5cccnc5)n4)c3)cc(C(F)(F)F)c2)cn1 [nilotinib]
The procedure, abridged:
(§1)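 Log-two fold change in thermal stability relative to solvent controls is reported from duplicates. For each sample, crude K562 extract from dounce-homogenised pellets in PBS pH 7.4 with 1 mM MgCl2, at 1 mg/mL protein, was treated with 10 μM compound for 30 min. Aliquots heated for 3 min across 48°C-58°C were pooled, brought to 0.5% NP-40 at 4°C and cleared at 21,000xg for 90 min. The supernatant was quantified by TMTpro 16plex LC-MS/MS with channel sums equalised.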

Compound in assay [2]: Cc1nc(Nc2n[nH]c3c2CN(C(=O)N[C@H](CN(C)C)c2ccccc2)C3(C)C)c2sccc2n1
The procedure, abridged: as §1

Compound in assay [3]: Cc1nc(Nc2ncc(C(=O)Nc3c(C)cccc3Cl)s2)cc(N2CCN(CCO)CC2)n1 [dasatinib]
The procedure, abridged: as §1

Compound in assay [4]: Cc1ncc(-c2ccnc(Nc3ccc(S(C)(=O)=O)cc3)n2)n1C(C)C
The procedure, abridged: as §1

Compound in assay [5]: Cn1cc(-c2ccc3c(c2)CCN3C(=O)Cc2cccc(C(F)(F)F)c2)c2c(N)ncnc21
In a few lines: as §1

Compound in assay [6]: Cn1cncc1[C@@](N)(c1ccc(Cl)cc1)c1ccc2c(c1)c(-c1cccc(Cl)c1)cc(=O)n2C [tipifarnib]
The procedure, abridged: as §1

Compound in assay [7]: NC(=O)c1cnc(N[C@@H]2CCCC[C@@H]2N)nc1Nc1cccc(-n2nccn2)c1
In a few lines:
as §1

Compound in assay [8]: NC1(c2ccc(-c3nc4ccn5c(=O)[nH]nc5c4cc3-c3ccccc3)cc2)CCC1
In a few lines:
as §1

Compound in assay [9]: Cn1cc(CNCC2CCN(c3ncc(C(=O)NO)cn3)CC2)c2ccccc21 [quisinostat]
The procedure, abridged: as §1

Compound in assay [10]: NC(=O)Nc1cc(-c2cccc(F)c2)sc1C(=O)N[C@H]1CCCNC1
The procedure, abridged:
as §1

The full data set covers some 8,800 targets. This sample favours those with a hit. About 0.5% of all pairs of compound and target were hits. Unmarked numbers belong to inactive results.

Chain of UniProt O15120 (O15120 whole entry, looked up): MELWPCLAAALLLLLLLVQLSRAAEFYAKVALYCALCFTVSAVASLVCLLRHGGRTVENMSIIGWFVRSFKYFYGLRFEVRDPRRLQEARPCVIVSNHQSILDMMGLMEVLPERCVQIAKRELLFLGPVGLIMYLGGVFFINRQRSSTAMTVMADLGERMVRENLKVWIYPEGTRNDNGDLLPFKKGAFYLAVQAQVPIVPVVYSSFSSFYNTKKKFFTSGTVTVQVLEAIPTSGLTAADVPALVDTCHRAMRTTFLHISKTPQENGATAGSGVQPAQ
Chain of UniProt Q6AI12 (Q6AI12 whole entry, looked up): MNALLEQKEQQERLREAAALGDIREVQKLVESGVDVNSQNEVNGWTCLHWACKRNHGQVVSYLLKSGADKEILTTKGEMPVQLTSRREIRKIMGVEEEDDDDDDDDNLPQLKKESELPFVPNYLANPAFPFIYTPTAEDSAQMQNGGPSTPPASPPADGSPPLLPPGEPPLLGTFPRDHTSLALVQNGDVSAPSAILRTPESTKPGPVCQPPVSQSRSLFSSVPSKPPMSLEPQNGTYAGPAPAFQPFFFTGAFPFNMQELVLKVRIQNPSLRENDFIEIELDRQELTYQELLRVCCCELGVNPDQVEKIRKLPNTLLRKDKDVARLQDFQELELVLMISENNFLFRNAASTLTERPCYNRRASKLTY
Chain of UniProt P11310 (P11310 whole entry, looked up): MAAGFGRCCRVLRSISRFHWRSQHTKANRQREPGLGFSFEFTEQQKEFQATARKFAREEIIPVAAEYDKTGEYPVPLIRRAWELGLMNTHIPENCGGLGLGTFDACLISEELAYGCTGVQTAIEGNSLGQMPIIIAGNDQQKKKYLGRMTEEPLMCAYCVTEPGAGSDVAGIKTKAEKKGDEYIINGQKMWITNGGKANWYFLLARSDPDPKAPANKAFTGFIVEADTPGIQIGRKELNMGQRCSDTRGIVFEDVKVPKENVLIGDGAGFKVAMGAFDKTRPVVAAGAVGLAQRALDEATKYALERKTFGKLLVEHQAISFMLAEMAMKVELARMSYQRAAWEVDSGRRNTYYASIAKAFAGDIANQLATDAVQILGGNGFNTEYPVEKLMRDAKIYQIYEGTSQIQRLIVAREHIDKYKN
Chain of UniProt O15440 (O15440 whole entry, looked up): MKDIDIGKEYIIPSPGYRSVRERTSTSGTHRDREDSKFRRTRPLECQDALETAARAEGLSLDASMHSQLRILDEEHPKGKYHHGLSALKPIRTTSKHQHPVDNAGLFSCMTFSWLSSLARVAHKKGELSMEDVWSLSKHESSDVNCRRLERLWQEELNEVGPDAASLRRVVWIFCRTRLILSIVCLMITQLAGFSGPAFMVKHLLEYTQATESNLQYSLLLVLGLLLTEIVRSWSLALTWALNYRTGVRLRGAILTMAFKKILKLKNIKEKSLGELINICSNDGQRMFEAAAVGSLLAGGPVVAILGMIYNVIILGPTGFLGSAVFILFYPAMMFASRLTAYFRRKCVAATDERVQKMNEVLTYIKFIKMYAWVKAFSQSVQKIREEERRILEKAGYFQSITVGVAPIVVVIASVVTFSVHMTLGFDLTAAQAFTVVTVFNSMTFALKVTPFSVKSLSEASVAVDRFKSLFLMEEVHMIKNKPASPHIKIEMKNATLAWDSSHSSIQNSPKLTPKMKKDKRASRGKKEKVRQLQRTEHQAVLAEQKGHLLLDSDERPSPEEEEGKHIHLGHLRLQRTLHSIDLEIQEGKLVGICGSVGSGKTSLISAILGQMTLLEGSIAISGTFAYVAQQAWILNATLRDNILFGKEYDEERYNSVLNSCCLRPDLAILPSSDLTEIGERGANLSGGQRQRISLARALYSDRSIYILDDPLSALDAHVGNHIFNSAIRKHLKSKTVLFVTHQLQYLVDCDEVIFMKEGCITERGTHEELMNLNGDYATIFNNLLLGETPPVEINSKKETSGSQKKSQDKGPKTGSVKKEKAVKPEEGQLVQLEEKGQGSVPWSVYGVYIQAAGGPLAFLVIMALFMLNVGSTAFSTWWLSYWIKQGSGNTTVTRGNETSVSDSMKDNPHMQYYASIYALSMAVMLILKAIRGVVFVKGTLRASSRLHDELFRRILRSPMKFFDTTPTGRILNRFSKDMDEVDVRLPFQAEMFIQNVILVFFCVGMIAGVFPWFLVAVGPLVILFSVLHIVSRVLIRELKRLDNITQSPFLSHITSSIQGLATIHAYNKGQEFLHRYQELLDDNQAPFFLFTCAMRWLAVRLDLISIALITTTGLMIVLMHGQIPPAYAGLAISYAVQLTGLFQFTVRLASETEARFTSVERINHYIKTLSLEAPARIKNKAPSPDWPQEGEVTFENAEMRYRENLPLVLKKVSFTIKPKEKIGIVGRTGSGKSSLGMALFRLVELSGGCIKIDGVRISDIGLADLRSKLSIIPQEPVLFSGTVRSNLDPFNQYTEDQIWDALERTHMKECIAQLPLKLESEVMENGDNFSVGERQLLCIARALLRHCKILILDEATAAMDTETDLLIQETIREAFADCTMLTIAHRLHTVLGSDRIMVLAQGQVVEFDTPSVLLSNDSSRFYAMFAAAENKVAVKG
Chain of UniProt Q3SXY8 (Q3SXY8 whole entry, looked up): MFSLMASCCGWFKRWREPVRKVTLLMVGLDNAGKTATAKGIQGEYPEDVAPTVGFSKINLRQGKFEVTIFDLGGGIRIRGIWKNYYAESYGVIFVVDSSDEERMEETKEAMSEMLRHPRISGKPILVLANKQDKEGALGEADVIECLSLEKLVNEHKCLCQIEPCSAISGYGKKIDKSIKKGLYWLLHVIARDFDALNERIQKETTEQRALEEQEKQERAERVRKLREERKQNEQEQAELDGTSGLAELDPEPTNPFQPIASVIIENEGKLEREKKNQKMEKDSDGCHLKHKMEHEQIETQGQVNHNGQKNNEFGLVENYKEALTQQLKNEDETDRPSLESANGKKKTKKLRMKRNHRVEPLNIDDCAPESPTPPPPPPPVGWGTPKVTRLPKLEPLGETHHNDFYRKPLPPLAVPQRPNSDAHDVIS
Chain of UniProt O14617 (O14617 whole entry, looked up): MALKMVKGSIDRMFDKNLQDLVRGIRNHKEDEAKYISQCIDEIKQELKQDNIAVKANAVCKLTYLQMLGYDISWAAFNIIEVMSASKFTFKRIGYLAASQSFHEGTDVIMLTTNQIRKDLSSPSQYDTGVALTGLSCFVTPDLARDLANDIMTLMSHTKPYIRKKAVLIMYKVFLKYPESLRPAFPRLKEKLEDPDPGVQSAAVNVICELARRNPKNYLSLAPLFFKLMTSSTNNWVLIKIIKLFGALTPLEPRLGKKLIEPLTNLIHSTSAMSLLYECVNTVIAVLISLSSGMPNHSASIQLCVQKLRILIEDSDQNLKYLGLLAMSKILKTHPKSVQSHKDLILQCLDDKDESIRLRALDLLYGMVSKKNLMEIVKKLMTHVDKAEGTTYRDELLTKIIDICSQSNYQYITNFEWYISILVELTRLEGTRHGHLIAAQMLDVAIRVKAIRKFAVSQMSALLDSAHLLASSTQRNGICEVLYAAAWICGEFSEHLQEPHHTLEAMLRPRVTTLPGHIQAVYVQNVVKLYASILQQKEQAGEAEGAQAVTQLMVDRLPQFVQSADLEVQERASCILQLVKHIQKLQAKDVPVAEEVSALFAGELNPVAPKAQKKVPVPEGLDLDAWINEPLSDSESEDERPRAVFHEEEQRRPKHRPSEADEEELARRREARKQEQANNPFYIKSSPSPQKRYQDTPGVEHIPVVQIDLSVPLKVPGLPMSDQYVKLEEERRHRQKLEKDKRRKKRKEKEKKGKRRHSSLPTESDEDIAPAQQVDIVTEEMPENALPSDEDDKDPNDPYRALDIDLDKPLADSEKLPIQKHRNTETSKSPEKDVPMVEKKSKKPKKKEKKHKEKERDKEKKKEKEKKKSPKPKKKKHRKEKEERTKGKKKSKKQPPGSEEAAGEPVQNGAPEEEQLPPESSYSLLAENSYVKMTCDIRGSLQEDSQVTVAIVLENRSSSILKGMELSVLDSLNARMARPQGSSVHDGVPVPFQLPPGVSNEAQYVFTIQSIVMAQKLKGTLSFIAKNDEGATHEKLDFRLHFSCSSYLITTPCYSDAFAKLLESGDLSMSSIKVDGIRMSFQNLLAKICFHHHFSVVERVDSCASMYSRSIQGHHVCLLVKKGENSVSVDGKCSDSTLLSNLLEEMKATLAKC
Chain of UniProt Q04771 (Q04771 whole entry, looked up): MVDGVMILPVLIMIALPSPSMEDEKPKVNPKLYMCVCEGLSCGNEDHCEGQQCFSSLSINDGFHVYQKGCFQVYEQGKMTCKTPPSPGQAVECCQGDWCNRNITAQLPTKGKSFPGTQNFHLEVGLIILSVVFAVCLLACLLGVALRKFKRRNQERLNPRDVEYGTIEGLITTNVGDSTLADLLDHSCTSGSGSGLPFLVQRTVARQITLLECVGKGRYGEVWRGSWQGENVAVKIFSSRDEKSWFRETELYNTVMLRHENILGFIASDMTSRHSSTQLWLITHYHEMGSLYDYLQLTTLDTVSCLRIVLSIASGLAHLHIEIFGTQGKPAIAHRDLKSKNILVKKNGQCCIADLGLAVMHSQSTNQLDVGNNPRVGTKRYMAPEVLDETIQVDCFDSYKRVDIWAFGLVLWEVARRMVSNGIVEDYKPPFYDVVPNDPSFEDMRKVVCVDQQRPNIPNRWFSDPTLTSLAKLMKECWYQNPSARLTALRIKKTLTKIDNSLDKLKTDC
Chain of UniProt Q13686 (Q13686 whole entry, looked up): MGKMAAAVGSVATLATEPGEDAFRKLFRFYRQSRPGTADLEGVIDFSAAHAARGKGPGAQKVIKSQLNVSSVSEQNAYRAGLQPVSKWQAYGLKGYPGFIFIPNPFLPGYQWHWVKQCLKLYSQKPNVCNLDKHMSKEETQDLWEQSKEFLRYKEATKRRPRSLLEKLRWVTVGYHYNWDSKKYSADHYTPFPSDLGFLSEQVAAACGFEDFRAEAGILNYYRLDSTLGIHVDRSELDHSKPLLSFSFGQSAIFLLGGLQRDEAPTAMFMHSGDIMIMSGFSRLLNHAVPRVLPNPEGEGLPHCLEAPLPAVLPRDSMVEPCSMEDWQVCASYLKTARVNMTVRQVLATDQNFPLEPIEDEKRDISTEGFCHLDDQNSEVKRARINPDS

On to ANKRD30B (UniProt Q9BXX2), for which the log2 fold change in assay [1] is 0.061; in assay [2], -0.076; in assay [3], -0.061; in assay [4] it was 0.072; in [5] it was -0.015; in assay [6], -0.065. Besides, the log2 fold change in assay [7] is 0.059; in assay [8], -0.051.
With ADD1 isoform 4 (UniProt P35611), the log2 fold change in [3] was -0.017; in assay [5], -0.075; in assay [7] it was -0.109; in [8] it was -0.274.
Consider ALDH18A1 isoform 2 (UniProt P54886), for which the log2 fold change in [3] is 0.089; in assay [5], 0.181; in assay [9], 0.397; in assay [10], -0.093.
With ARHGAP21 (UniProt Q5T5U3), the log2 fold change in [1] was -0.017; in [2], -0.014; in assay [3], -0.039; in [4] it was -0.036; in [5] it was 0.017; in assay [9] it was -0.06. The log2 fold change in assay [6] is 0.019; in assay [10], 0.053; in [7], 0.002; in assay [8], -0.021.
Consider ALG13 isoform 2 (UniProt Q9NP73), for which the log2 fold change in [1] is 0.142; in [2] it was -0.082; in [4], -0.066; in assay [6] it was 0.371.
Consider ALKBH1 (UniProt Q13686), for which the log2 fold change in [1] was -0.087; in assay [2], -0.026; in assay [3] it was -0.249; in assay [4], -0.052; in assay [5], 0.007; in [6] it was 0.137. Besides, the log2 fold change in assay [8] is 0.116.
For the target ABI1 isoform 6 (UniProt Q8IZP0), the log2 fold change in [7] was 0.113.
For the target ABL1 isoform 2 (UniProt P00519), the log2 fold change in [2] is 0.006; in [4] it was 0.019; in assay [5] it was -0.002; in assay [9] it was -0.074; in assay [6] it was -0.074; in assay [10], 0.08. Moreover, the log2 fold change in [7] is 0.022; in assay [8], -0.009.
As for ABCA3 (UniProt Q99758), the log2 fold change in assay [3] was 0.044; in assay [5] it was -0.066; in assay [9], 0.08; in assay [10], -0.092; in [7], 0.001; in assay [8] it was -0.019.
For AKT2 (UniProt P31751), the log2 fold change was -0.013 in [1]; -0.004 in assay [2]; 0.003 in [3]; -0.008 in assay [4]; 0.005 in assay [5]; 0.001 in assay [9]. Moreover, the log2 fold change was 0.017 in assay [6], 0.019 in assay [10], -0.015 in assay [7] and 0.559 (active) in assay [8].
AIMP2 isoform 2 (UniProt Q13155): the log2 fold change was -0.106 in [9], 0.067 in assay [10] and 0.017 in assay [7].
For ACVR1 (UniProt Q04771), the log2 fold change in assay [1] is -0.11; in [2], 0.013; in assay [3], 0.258; in assay [4], 0.476; in [5], -0.046; in [6] it was -0.309.
ADAM17 (UniProt P78536): the log2 fold change in [1] was -0.093; in assay [2], -0.151; in assay [3], -0.032; in assay [4], 0.021; in assay [5], 0.054; in [9] it was 0.01. In addition, the log2 fold change in [6] was 0.039; in assay [10] it was 0.002; in assay [8], -0.012.
With AP3D1 isoform 2 (UniProt O14617), the log2 fold change is -0.287 in assay [1]; 0.035 in assay [2]; 0.376 in assay [4]; -0.132 in [6]; 0.034 in assay [7]; -0.121 in assay [8].
For ABCC5 (UniProt O15440), the log2 fold change in [3] is 0.105; in assay [5], -0.047; in [9] it was -0.003; in assay [10], 0.035; in [7], -0.035; in assay [8], -0.015.
Consider ANKRD44 isoform 2 (UniProt Q8N8A2), for which the log2 fold change was -0.19 in [1]; -0.03 in [2]; -0.216 in assay [4]; 0 in assay [6]; -0.019 in assay [7]; 0.025 in [8].
In the case of ANXA5 (UniProt P08758), the log2 fold change in assay [1] was 0.031; in [2] it was -0.008; in assay [3], -0.009; in assay [4], -0.067; in assay [5], 0.022; in [9], 0.111. In addition, the log2 fold change in assay [6] was 0.019; in assay [10] it was 0.018; in [7], 0.01; in [8], 0.012.
Consider ALG3 (UniProt Q92685), for which the log2 fold change was -0.049 in assay [3]; 0.068 in assay [5]; 0.077 in assay [9]; -0.017 in assay [10]; 0.092 in assay [7]; -0.036 in assay [8].
Regarding ACADM isoform 2 (UniProt P11310), the log2 fold change is -0.031 in assay [1]; -0.008 in [2]; -0.041 in assay [3]; -0.009 in [4]; 0.001 in assay [5]; 0.009 in assay [9]. The log2 fold change is -0.021 in [6], -0.027 in assay [10], -0.033 in [7] and -0.091 in assay [8].
Take ARL13B (UniProt Q3SXY8): the log2 fold change in assay [3] is 0; in [5], -0.012; in [9] it was -0.313; in assay [10], 0.095; in assay [7], 0.131; in assay [8] it was 0.013.
As to ANKRD40 (UniProt Q6AI12), the log2 fold change in assay [1] was -0.04; in assay [2], -0.115; in [3], 0.197; in assay [4] it was 0.071; in assay [5], -0.064; in assay [9], -0.161. Further, the log2 fold change is 0.137 in assay [6], -0.001 in [10] and -0.119 in assay [8].
For the target AGPAT2 (UniProt O15120), the log2 fold change in assay [1] was -0.044; in assay [2], 0.046; in assay [4], -0.037; in assay [9] it was 0.006; in [6], 0.029; in [10], 0.018. Also, the log2 fold change in assay [8] is 0.02.
